# Assay outcomes: PubChem, several laboratories
# GDH-TPI inh: inhibits GDH-TPI coupling enzymes, artifact for Mtb FBA screen; GDH-TPI coupled enzyme counterscreen, NADH absorbance; inhibition, % at 4.8 µM; 1.2% of 360,000 active; in the data active = inhibition above about 30%;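 note: 0% = DMSO wells and 100% = wells lacking the enzyme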
# BJeLR viability: kills HRASV12-expressing BJeLR cells; 0.17% of 300,000 active; BJeLR (HRASV12) viability, CellTiter-Glo ATP luminescence, 48 h; inhibition, % (no concentration beside the values); in the data active = inhibition above about 50%
# PfHsp40 yeast: compounds rescuing yeast from Plasmodium falciparum HSP40 toxicity | S. cerevisiae expressing PfHsp40, growth rescue, ATP luminescence | growth rescue, % at 12.5 µM | 0.68% of 340,000 active | AID 504582; in the data active = growth rescue above about 28%, passing the limit was not always enough;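 note: yeast W303a lacking pdr1 and pdr3 grown in galactose medium; growth measured after three days at 30 °C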
# PrP UTR inh: suppresses PrP 5' UTR mRNA reporter expression; cell-based PrP 5' UTR mRNA reporter, plate reader; inhibition, % (test concentration not listed); 0.35% of 340,000 active; in the data active = inhibition above about 52%; note: 0 = median of the neutral control wells
# PrPC surface inh: inhibitors of human cell surface prion protein PrPC | inhibition, % at 13.8 µM | P04156 | 0.43% of 370,000 active | TR-FRET read-out; in the data active = inhibition above about 24%; note: 0% = median of the test wells and 100% = reference compound wells
# Mtb FBA inh: inhibitors of M. tuberculosis fructose-bisphosphate aldolase; 2.3% of 360,000 active; inhibition, % at 1 µM; purified M. tuberculosis FBA, fluorescence read-out; in the data active = inhibition above about 27%;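 note: 0% = vehicle and 100% = reference inhibitor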
# Target sequence (P9WQA3 whole entry, looked up): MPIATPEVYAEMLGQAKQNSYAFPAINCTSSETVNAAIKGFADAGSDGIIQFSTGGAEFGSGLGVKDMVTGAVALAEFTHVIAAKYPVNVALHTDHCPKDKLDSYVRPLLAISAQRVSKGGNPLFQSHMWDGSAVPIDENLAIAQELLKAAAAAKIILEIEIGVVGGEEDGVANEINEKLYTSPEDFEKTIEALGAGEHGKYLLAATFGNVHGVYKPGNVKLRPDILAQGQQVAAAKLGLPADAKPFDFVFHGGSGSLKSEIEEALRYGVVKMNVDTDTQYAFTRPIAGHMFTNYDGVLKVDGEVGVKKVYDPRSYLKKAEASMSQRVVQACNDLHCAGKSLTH
# Numbers without * were called inactive; nt = not tested or not shown; + = active, no number. Sampled rows, rich in hits. Any-hit rate of the full collection: about 4.5%.
SMILES,GDH-TPI inh,BJeLR viability,PfHsp40 yeast,PrP UTR inh,PrPC surface inh,Mtb FBA inh
CC(Oc1cc2oc(=O)c3c(c2cc1Cl)CCC3)C(=O)NCCCN1CCCC1=O (centres undefined),17,3,-1,6,-2,8
CC(=O)c1cccc(OCC(=O)c2cc(C)n(-c3cc(C)on3)c2C)c1,4,-1,-1,-11,0,1
Cn1c(O)c(N=NC(=O)CNC(=O)c2cccnc2)c2ccccc21,39*,-8,-1,-22,-37,0
CCOP(=O)(OCC)c1nc(-c2cccc3ccccc23)oc1NCc1ccccc1,10,6,2,-5,-8,+
Nc1c(-c2ccc(Cl)cc2)cnn1-c1cc(C(F)(F)F)cc(C(F)(F)F)c1,8,-4,-1,-17,1,+
CCOc1cc(/C=C2\CN(C)C/C(=C\c3ccc(O)c(OCC)c3)C2=O)ccc1O,21,61*,-2,-3,-18,-7
COc1ccc2cc3cc(C(=O)Nc4cc(OC)c(OC)c(OC)c4)oc3nc2c1,23,4,2,-17,-9,1
COC(=O)c1cccc(NC(=O)/C(=C\c2ccco2)NC(=O)c2ccco2)c1,25,nt,nt,nt,-7,-5
CCCCCn1nnnc1C1(C)CCCCC(=O)N1Cc1ccco1 (centres undefined),nt,nt,nt,nt,6,nt
O=C(N/N=C/c1cc(Cl)cc([N+](=O)[O-])c1O)c1ccccc1NS(=O)(=O)c1cccs1,13,4,244*,nt,5,0
CC(C)(C)c1ccc(-c2nc(C#N)c(N3CCC(C(N)=O)CC3)o2)cc1,21,2,-2,-7,6,166*
O=C(O)c1ccccc1C(=O)NC1Cc2ccccc2C1,2,4,-2,-45,-1,1
O=C(Nc1ccc(Nc2ccncc2)cc1)c1ccc(Nc2ccnc3ccc([N+](=O)[O-])cc23)cc1,39*,22,-1,nt,20,0
Cc1cccc(N2O[C@H]3C=C[C@@H]2C3)n1,nt,nt,nt,nt,10,nt
Cn1c(=O)c2cc(NC(=O)NCCc3ccccc3)ccc2n1Cc1ccccc1,-4,nt,nt,nt,2,127*
O=c1oc2ccc(Cl)cc2nc1/C=C(\O)c1ccco1,37*,3,-1,-17,-8,-2
CCOC(=O)CSc1ccc(-c2nc3cc(C)c(C)cc3[nH]2)cn1,23,-7,1,-40,7,24
CC(=O)/C=C(\C)Nc1ccccc1O,3,-1,43*,-25,-5,-1
O=C(O)c1ccc(N/N=C/c2c(F)cccc2Cl)cc1,38*,0,106*,15,-4,-1
Cc1ccc(CSc2nnc(-c3cc(-c4ccc(C)cc4)n[nH]3)n2N)cc1,nt,nt,nt,nt,2,nt
N#C[C@@H]1N[C@H](CO)[C@@H]1c1ccccc1,nt,nt,nt,nt,-6,nt
CC(=O)Nc1cccc(-c2ccnc3c2CC(C)(C(=O)NCc2ccc(N(C)C)cc2)O3)c1 (centres undefined),12,nt,nt,nt,11,3
CC(=O)Oc1c(Sc2ccccc2[N+](=O)[O-])c(C)nn1C(C)(C)C,8,nt,42*,-3,3,2
Cc1nc2c(C(=O)N3CCOCC3)cnn2c(C)c1Cc1cccc(Cl)c1,nt,5,nt,nt,2,nt
CN(C)c1ccc(C(=O)N/N=C/c2ccccn2)cc1,35*,6,0,-49,-1,1
SMILES,GDH-TPI inh,BJeLR viability,PfHsp40 yeast,PrP UTR inh,PrPC surface inh,Mtb FBA inh
COC(=O)C1=C(C)N(Cc2ccccc2C(F)(F)F)C(=NCc2cccc(C(F)(F)F)c2)NC1CCc1ccccc1 (centres undefined),nt,nt,nt,nt,0,nt
COc1cc(NC(=O)COC(=O)CNC(=O)C23CC4CC(CC(C4)C2)C3)cc(OC)c1,12,nt,0,-15,3,1
O=C(Cc1c(F)cccc1Cl)c1ccc(O)cc1O,34*,7,14,-19,-2,-2
COCCCn1cnnc1SCc1nc2sc(C(C)=O)c(C)c2c(=O)[nH]1,19,3,2,-19,5,11
C=CCn1c(-c2cccs2)nc2nc3ccccc3nc21,25,1,1,-30,-31,+
C/C(=N\NC(=O)c1ccc(-c2ccccc2)cc1)c1ccco1,8,-2,1,-29,7,1
COc1cc(OC)c(NC(=O)Nc2ccc(OC)c(OC)c2)cc1Cl,12,-4,0,-3,0,2
CCOC(=O)c1cc2c(=O)n3ccccc3nc2n(C(C)C)c1=NC(=O)c1ccco1,4,1,-1,-6,-17,+
CC(/C=C/c1ccc2c(c1)OCO2)=N/NC(=O)c1cccnc1,42*,-6,0,-17,6,-1
CC(OC(=O)c1cccnc1Cl)C(=O)NCc1ccccc1 (centres undefined),7,nt,-1,-5,-5,0
